# From PubChem BioAssay (NCATS)
# Values joined by “and” are separate entries in the source; they are usually repeats but may differ in a detail not shown here. Identical values can stand only once. Inconclusive results are not listed. Active and inactive are the calls of the source. Unless noted, the call rests on the fitted dose curve.
# Key:
# [1] = qHTS assay for small molecule agonists of retinoid X receptor alpha signaling (AID 588544); conditions: HEK293T RXRa-UAS-bla, beta-lactamase reporter, 18 h; 530 nm emission;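 on activation: 0% = DMSO basal wells and 100% = reference agonist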
# [2] = target: Retinoic acid receptor RXR-alpha (Homo sapiens) (UniProt P19793); assay: as above; conditions: HEK293T RXRa-UAS-bla, beta-lactamase reporter, 18 h; series mostly up to 76.7 µM
# [3] = target: Thyroid hormone receptor beta (Homo sapiens) (UniProt P10828); assay: qHTS assay for small molecule agonists of thyroid hormone receptor beta signaling (AID 588545); conditions: TR-UAS-bla GripTite HEK 293, beta-lactamase ratio, agonist mode, 18 h, percent of T3 response, DMSO as zero; series mostly up to 76.7 µM
# Method in brief: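 In this cell-based screen, titrated compounds act on HEK 293 cells held in medium with 2% charcoal/dextran FBS, NEAA and pyruvate for 18 hrs at 37 C. Responses are expressed relative to T3 (10 nM) as 100% and basal DMSO as 0%.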
# [4] = target: Thyroid hormone receptor beta (Homo sapiens) (UniProt P10828); assay: qHTS assay for small molecule antagonists of thyroid hormone receptor beta signaling (AID 588547; active means well fitted inhibition curve with a large enough effect in the signal ratio, with a control signal flat, not every such curve was filed as active; the % refers to the signal ratio;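 further: cells stimulated with 0.4 nM T3 agonist during compound exposure; on the % scale 0 is the no-effect control and ±100 the full control effect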); conditions: TR-UAS-bla HEK293, beta-lactamase ratio, antagonist mode, 18 h
# Method in brief: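 TR-UAS-bla GripTite HEK293 cells in 2% charcoal/dextran FBS medium; compounds 0.59 nM to 92 uM with T3 at 0.4nM final, 18 h at 37 C. Beta-lactamase read by CCF4 fluorescence (460/530 nm); Hill fits gave IC50 and efficacy.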
# [5] = target: Voltage-gated inwardly rectifying potassium channel KCNH2 (Homo sapiens) (UniProt Q12809); assay: qHTS Assay for Small Molecule Inhibitors of the Human hERG Channel Activity (AID 588834; active means well fitted inhibition curve with a large enough effect;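 further: top concentration of the series differs between compounds; on the % scale 0 is the no-effect control and ±100 the full control effect; lower thallium flux fluorescence means stronger hERG block; nearly all actives have a fitted effect of over 50% in size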); conditions: U2OS BacMam hERG, FluxOR thallium flux fluorescence; series mostly up to 92.2 µM
# Method in brief: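 Concentration-response qHTS measuring drop in thallium-sensitive dye signal. U2OS cells carrying BacMam hERG; compound exposure ~10 min, then stimulation buffer and 2 min read at 1 sec intervals.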
# [6] = qHTS assay for small molecule activators of the p53 signaling pathway (AID 651743; active means well fitted activation curve with a large enough effect in the signal ratio, not every such curve was filed as active; the % refers to the signal ratio; further: % of control where 0% means no effect); conditions: HCT-116 p53RE-bla, beta-lactamase FRET ratio, 16 h; stronger effect = higher value
# Method in brief: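 p53RE-bla HCT-116 cells carrying a beta-lactamase reporter under p53 response elements were exposed to compounds for 16 hours at 37 C. Reporter activity read as fluorescence after 2 hours at room temperature with LiveBLAzer B/G FRET substrate.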
# [7] = qHTS assay for small molecule antagonists of retinoid X receptor alpha signaling (AID 588546; active means well fitted inhibition curve with a large enough effect in the signal ratio, with a control signal flat, not every such curve was filed as active; the % refers to the signal ratio;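 further: cells stimulated with 9-cis-retinoic acid as agonist; on the % scale 0 is the no-effect control and ±100 the full control effect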); conditions: HEK293T RXRa-UAS-bla, beta-lactamase ratio, antagonist mode; measured here: W530 green channel, cytotoxicity proxy
# Method in brief: (§1)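 Beta-lactamase reporter inhibition, read as CCF4 fluorescence ratio (ex 405, em 460/530 nm) after 2 h at RT. HEK293T UAS-bla cells, 2500/well, were stimulated with 9-cis-RA at 500 or 100 nM final alongside test compound for 18 h at 37 C.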
# [8] = target: Retinoic acid receptor RXR-alpha (Homo sapiens) (UniProt P19793); assay: as above; conditions: HEK293T RXRa-UAS-bla, beta-lactamase ratio, antagonist mode
# Method in brief: as §1
# [9] = qHTS assay for small molecule agonists of the antioxidant response element (ARE) signaling pathway (AID 651741; active means well fitted activation curve with a large enough effect in the signal ratio; the % refers to the signal ratio; further: potency means the concentration at half of the fitted maximal effect; on activation: % of control where 0% means no effect); conditions: HepG2 ARE-bla reporter, beta-lactamase FRET ratio, 16 h; series mostly up to 96 µM
# Method in brief: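 CellSensor ARE-bla HepG2 cells (2,000/well) carrying ARE-driven beta-lactamase, exposed 16 h at 37 C. LiveBLAzer B/G FRET substrate added for 2 h at room temperature; fluorescence intensity read.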
# [10] = qHTS assay for small molecule activators of the nuclear factor-kappa B (NF-kB) signaling pathway (AID 651749; active means well fitted activation curve with a large enough effect in the signal ratio; the % refers to the signal ratio; further: % of control where 0% means no effect); conditions: NF-kB-bla ME-180 cells, beta-lactamase FRET ratio, 16 h; stronger effect = higher value
# Method in brief: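 NF-kB-bla ME-180 cells carrying a beta-lactamase reporter under an NF-kB response element, 2,000 cells/well, exposed to compound for 16 hr at 37C; FRET-based beta-lactamase fluorescence read-out of pathway activation.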
# Chain of Voltage-gated inwardly rectifying potassium channel KCNH2 (Homo sapiens) (Q12809 whole entry, looked up): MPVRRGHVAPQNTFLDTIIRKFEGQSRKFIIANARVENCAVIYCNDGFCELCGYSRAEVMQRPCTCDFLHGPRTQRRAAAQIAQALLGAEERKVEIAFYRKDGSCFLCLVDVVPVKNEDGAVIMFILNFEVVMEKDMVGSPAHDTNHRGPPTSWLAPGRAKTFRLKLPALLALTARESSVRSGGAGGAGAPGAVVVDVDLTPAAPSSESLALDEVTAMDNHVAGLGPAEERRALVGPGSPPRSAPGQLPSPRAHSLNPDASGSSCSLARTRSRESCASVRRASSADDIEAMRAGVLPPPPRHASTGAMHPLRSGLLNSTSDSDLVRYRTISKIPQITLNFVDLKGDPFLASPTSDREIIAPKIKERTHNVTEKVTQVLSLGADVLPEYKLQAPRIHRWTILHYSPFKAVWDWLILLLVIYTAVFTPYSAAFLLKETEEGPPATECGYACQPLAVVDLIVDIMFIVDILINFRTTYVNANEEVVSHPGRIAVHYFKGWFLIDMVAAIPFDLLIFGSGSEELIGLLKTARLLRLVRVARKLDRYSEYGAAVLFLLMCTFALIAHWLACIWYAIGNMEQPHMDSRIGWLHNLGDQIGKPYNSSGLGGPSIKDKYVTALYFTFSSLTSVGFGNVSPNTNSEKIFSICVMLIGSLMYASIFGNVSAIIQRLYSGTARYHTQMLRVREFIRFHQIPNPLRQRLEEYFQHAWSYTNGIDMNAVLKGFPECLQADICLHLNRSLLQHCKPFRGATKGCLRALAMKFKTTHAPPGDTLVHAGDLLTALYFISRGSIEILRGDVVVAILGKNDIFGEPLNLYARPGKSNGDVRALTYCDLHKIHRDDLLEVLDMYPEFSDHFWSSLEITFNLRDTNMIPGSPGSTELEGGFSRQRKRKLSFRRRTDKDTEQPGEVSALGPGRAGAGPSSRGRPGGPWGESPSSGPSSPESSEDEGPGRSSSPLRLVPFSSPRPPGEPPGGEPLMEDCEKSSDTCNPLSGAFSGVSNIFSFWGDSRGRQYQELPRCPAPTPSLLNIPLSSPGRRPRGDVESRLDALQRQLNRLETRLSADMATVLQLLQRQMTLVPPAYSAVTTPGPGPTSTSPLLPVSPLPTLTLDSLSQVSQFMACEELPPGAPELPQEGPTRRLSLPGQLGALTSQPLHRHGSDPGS
# Chain of Retinoic acid receptor RXR-alpha (Homo sapiens) (P19793 whole entry, looked up): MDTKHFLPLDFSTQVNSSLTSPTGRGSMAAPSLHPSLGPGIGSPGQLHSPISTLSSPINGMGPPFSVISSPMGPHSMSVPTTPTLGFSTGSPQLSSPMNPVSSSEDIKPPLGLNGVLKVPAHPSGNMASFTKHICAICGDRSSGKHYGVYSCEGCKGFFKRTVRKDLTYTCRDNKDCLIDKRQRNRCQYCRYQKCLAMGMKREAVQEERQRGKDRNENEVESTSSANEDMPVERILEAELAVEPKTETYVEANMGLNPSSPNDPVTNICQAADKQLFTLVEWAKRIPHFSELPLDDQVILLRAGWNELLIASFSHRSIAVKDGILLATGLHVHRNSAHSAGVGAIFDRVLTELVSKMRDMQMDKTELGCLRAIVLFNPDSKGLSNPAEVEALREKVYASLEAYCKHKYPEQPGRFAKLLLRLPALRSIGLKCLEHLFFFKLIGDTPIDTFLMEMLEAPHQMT
# Chain of Thyroid hormone receptor beta (Homo sapiens) (P10828 whole entry, looked up): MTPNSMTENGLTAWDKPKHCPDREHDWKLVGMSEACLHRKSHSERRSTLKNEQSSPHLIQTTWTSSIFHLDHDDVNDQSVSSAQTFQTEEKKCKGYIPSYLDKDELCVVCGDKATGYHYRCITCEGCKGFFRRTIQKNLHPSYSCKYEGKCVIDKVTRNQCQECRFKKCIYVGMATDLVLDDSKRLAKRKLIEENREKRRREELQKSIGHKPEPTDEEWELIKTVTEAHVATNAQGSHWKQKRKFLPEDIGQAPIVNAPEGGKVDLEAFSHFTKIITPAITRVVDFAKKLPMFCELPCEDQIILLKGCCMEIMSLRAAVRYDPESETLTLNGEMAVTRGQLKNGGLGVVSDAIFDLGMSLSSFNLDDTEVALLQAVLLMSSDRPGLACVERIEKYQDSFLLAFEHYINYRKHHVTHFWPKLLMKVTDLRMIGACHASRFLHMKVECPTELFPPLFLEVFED
Structure (SMILES),max response [1],outcome [2],outcome [3],activity change % (negative = inhibition) [4],Potency [5],activation [6],max response [7],max response [8],Potency [9],activation [10]
Cc1cccc2cccnc12,-2.92%,inactive,inactive,-0.45% (inactive),inactive,-4.27% (inactive),–,–,–,–
C/C=C1\CC2C=CC1C2 (configuration not stated),-9.1%,inactive,–,2.19% (inactive),inactive,0.178% (inactive),-2.6%,6.71% (inactive),inactive,-0.076% (inactive)
CCCCOCCOCCOCCCC,-13.3%,inactive,inactive,3.11% (inactive),inactive,-0.253% (inactive),–,–,–,0.513% (inactive)
CC(=O)CC(C)C,-6.71%,inactive,inactive,–,–,-2.45% (inactive),-1.65%,12.3% (inactive),inactive,0.24% (inactive)
Nc1cccc([N+](=O)[O-])c1,-3.08%,inactive,–,-4.44% (inactive),inactive,-4.7% (inactive),-9.54%,1.86% (inactive),–,–
CCCC=O,-4.54%,inactive,–,-7% (inactive),inactive,-2.76% (inactive),6.82%,14.7% (inactive),–,-4.7% (inactive)
C=C(C)C(=O)OCCCCCC,-12.9%,inactive,inactive,6.42% (inactive),inactive,-0.374% (inactive),–,–,–,0.571% (inactive)
CCNS(=O)(=O)c1ccc(C)cc1,7.68%,inactive,–,-4.68% (inactive),inactive,-2.94% (inactive),0.888%,3.72% (inactive),inactive,–
CCCCCCO,-18.4%,inactive,–,4.77% (inactive),inactive,-2.65% (inactive),-3.18%,-1.79% (inactive),–,-0.278% (inactive)
Oc1cccc(Nc2ccccc2)c1,-0.0784%,inactive,inactive,–,inactive,–,–,–,42.2 µM (active),0.49% (inactive)
CNc1ccccc1,-0.986%,inactive,–,-1.47% (inactive),inactive,2.04% (inactive),-0.675%,29.8% (inactive),–,-1.25% (inactive)
COc1ccc(N=[N+]([O-])c2ccc(OC)cc2)cc1,–,–,inactive,–,inactive,-0.811% (inactive),-4.97%,-10.1% (inactive),37.6 µM (active),0.0779% (inactive)
C[C@@H]1CC2(OC[C@]3(C)O[C@H]23)O[C@H]2C[C@@]3(C)[C@@H]4CC[C@H]5C(C)(C)C(O[C@@H]6OC[C@@H](O)[C@H](O)[C@H]6O)CC[C@@]56C[C@@]46CC[C@]3(C)[C@@H]12 (some centres not stated),–,–,inactive,4.18% (inactive),inactive,-7.18% (inactive),–,–,–,-1.67% (inactive)
COC(=O)CS,-8.12%,inactive,–,–,inactive,-2.8% (inactive),-3.61%,1.63% (inactive),inactive,-0.561% (inactive)
C=CCOC(=O)CCCCCCCC,–,–,inactive,–,–,-2.19% (inactive),-1.68%,-5.32% (inactive),inactive,–
CCCCOCCOCCSC#N,3.38%,inactive,–,–,inactive,-1.56% (inactive),-3.14%,5.89% (inactive),inactive,0.862% (inactive)
Nc1nc(-c2ccccc2)cs1,-6.18%,inactive,–,–,inactive,–,7.15%,-5.77% (inactive),37.6 µM (active),0.279% (inactive)
Nc1ccc(F)cc1F,-10.9%,inactive,–,–,inactive,-3.46% (inactive),-8.47%,16.2% (inactive),inactive,-1.13% (inactive)
S=C([S-])NCCNC(=S)[S-].[Zn+2],–,–,inactive,6.23% (inactive) and -0.322% (inactive),inactive,–,–,–,–,–
CC(=O)Nc1ccc(N)cc1,-9.56%,inactive,–,–,inactive,0.791% (inactive),6.27%,0.952% (inactive),–,-0.653% (inactive)
CCN(Cc1ccccc1)c1ccccc1,-15.3%,inactive,–,–,–,1.3% (inactive),-8.88%,-8.29% (inactive),–,–
CC1CCCO1 (configuration not stated),11.5%,inactive,–,1.5% (inactive),inactive,-2.21% (inactive),–,–,–,-0.396% (inactive)
c1ccc2c(c1)ccc1ncccc12,-7.03%,inactive,–,–,inactive,–,-6.57%,-11.7% (inactive),inactive,–
COC(=O)c1ccccc1,0.622%,inactive,–,-7.56% (inactive),inactive,7.4% (inactive),-5.14%,4.4% (inactive),–,1.41% (inactive)
O=C(O)CN(CC(=O)O)CC(=O)O,-7.34% and 8.5%,inactive,–,–,inactive,-2.4% (inactive) and 1.34% (inactive) and -0.523% (inactive),-6.97% and -9%,-2.38% (inactive) and 4.38% (inactive),inactive,–
